Compound activity from PubChem BioAssay.
A selection: hits, their analogues and other compounds. The true share with any hit is near 2.9%.
CF NFkB inh – blocks PAF-induced NF-kB reporter in cystic fibrosis cells; actives 0.86% (n = 360,000); KKLEB NF-kB-GFP reporter, GFP fluorescence overnight; inhibition, % at 5 µM;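 active = at least 50% inhibition at 5 µM, scaled per plate between neutral and stimulator controls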;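 also: PAF is a Pseudomonas aeruginosa culture filtrate used as stimulus; plate controls were PAF-stimulated DMSO wells for no effect and unstimulated DMSO wells for full effect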
Peg3 promoter – reduces Peg3 promoter-driven luciferase expression in HeLa; HeLa PEG-Prom luciferase reporter, luminescence, overnight; inhibition, % at 20 µM; actives 1.7% (n = 360,000);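 active = inhibition of at least 50% at 20 µM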
HIF-2a block – blocks HIF-2a reporter activity; inhibition, % at 18.8 µM; actives 0.72% (n = 360,000); 786-0 RCC cells HIF-2a reporter, luciferase luminescence, overnight; AID 624352;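 active = inhibition of the luminescence signal of 40% or more relative to plate controls, in a single-dose primary screen at 18.75 µM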
Shn3 3UTR inh – Schnurri-3 reporter inhibition in Clone20 osteoblasts; Clone20 osteoblast Shn3 3'UTR firefly luciferase, 24 h; inhibition, % at 12.5 µM; actives 0.52% (n = 360,000); AID 588674;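 active = mean inhibition of at least 75% with every replicate also reaching 75%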;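 also: 0% = median of neutral control wells and 100% = pilot-screen positive control compound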
LMP1 NFkB inh – inhibitors of Epstein-Barr LMP1-induced NF-kappaB reporter; AID 504558; actives 0.69% (n = 350,000); LMP1-induced NF-kappaB luciferase reporter cells, luminescence; inhibition, % at 12.5 µM; in the data active = inhibition above about 41%;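 also: 0% = neutral control wells and 100% = reference inhibitor control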
KKLEB cytotox – counter-screen for CF NF-kB inhibitors: cytotoxicity. activity change (cytotoxicity), % at 5 µM. KKLEB CF airway cells viability, ATPlite luminescence, overnight; hits give low values; cells stimulated with P. aeruginosa culture filtrate. AID 602141. actives 0.36% (n = 360,000);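 active = corrected activity change at or below -50% at 5 µM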
* marks the source's active call; other numbers are inactive results; x = no result given.

SMILES	CF NFkB inh	Peg3 promoter	HIF-2a block	Shn3 3UTR inh	LMP1 NFkB inh	KKLEB cytotox
CCOC(=O)c1cnc2ccc(C)cc2c1Nc1ccc(N2CCOCC2)cc1	-2	79*	8	17	-2	-6
Oc1ccc(/C=C/c2ccc3ccccc3n2)cc1	-87	46	26	68	48*	-40
O=C(CCCCCNC(=O)N1CCn2c1nc1ccccc12)N[C@H](C(=O)O)c1ccccc1	-7	-5	8	-3	3	-11
COc1ccc(O)c(/C=N/Nc2nc(C)cc(-c3ccccc3)n2)c1	-42	-4	-114	18	-16	4
CC(C)c1nnc(NC(=O)CSc2nnc(-c3ccco3)o2)s1	-8	19	10	1	2	15
CN(C)CCCN(C(=O)c1ccc(S(=O)(=O)N2CCc3ccccc3C2)cc1)c1nc2c(F)cc(F)cc2s1	10	-34	13	-16	2	-6
CC(C)N1CCc2c(sc(NC(=O)C3CCCCC3)c2C(N)=O)C1	3	22	18	5	4	1
CC1(C)CC(=O)C(C=Nc2ccc(C(=O)c3ccccc3)cc2N=CC2=C(O)CC(C)(C)CC2=O)=C(O)C1	52*	-14	-6	0	-5	-59*
C/C(N)=C(/C#N)C(=O)COC(=O)c1oc2ccccc2c1COC(C)C	20	13	14	15	6	8
COc1cc([C@@H]2c3cc4c(cc3[C@@H](O[C@@H]3O[C@@H]5CO[C@@H](C)O[C@H]5[C@H](O)[C@H]3O)[C@H]3COC(=O)[C@H]23)OCO4)cc(OC)c1O	5	9	12	81	70*	-2
COc1cc(/C=N\NC(=O)c2ccc(-c3ccccc3)cc2)cc(Br)c1O	65*	-54	-11	13	-1	-1
N=c1n(CCN2CCCCC2)c2ccccc2n1CC(O)c1cccc(Br)c1 (centres undefined)	20	110*	-7	68	-27	-23
CN(C)C/C=C/C(O)(c1ccccc1)c1ccccc1	-5	10	16	-2	-1	12
Cc1cccc(S(=O)(=O)c2c(C)cc(C)nc2Cl)c1	4	2	8	1	-10	-4
COc1ccc(C(=O)Oc2cccc(Nc3ncnc4ccccc34)c2)cc1OC	20	7	-9	15	34	-13
COc1ccccc1-c1cc(C(=O)Nc2cc(C)n(Cc3ccc(Cl)cc3)n2)no1	60*	12	-18	9	11	-76*
O=C(Nc1ccc(Cl)cn1)c1cc2ccccc2o1	0	-144	-51	3	-13	-3
CCCCNS(=O)(=O)c1ccc(S(=O)(=O)NCc2ccncc2)cc1	9	14	-9	86*	5	-4
O=C(Cn1nnc(-c2ccc(F)cc2)n1)N1CCCCC1	24	-17	-15	-7	-3	2
O=C(Nc1nc2ccccc2s1)c1ccc([N+](=O)[O-])o1	10	-143	-136	26	-24	-8
O=C1C(Cc2ccccc2)Nc2ncnc(N3CCc4ccccc4C3)c2N1Cc1ccc(Cl)cc1 (centres undefined)	16	51*	3	7	-14	3
O=C(O)CNC(=O)C(CS)Cc1ccccc1 (centres undefined)	55*	-9	25	10	-1	16
CN(/N=C/c1cc(Br)cc(Br)c1O)c1cccc(C(F)(F)F)n1	46	57*	13	9	6	-12
CC1CCCN(C(=O)c2ccc(Cl)c(S(=O)(=O)N3CCCCCC3)c2)C1 (centres undefined)	12	-119	-127	-7	2	-6
Brc1ccc2ncnc(Nc3ccc(N4CCOCC4)cc3)c2c1	67*	3	5	-5	13	2
SMILES	CF NFkB inh	Peg3 promoter	HIF-2a block	Shn3 3UTR inh	LMP1 NFkB inh	KKLEB cytotox
NC(=O)c1cccc2ccccc12	-7	20	15	x	-6	-3
CCC1(c2ccccc2)C(=O)N(C(=O)OC(C)(C)C)N1C(=O)OC(C)(C)C (centres undefined)	-17	31	5	-8	7	2
O=C(CN1C(=O)/C(=C/c2ccc(F)cc2)SC1=S)N1CCN(CCc2ccccn2)CC1	-4	51*	7	-10	15	4
O=C1Nc2ccc(Br)cc2C1=Nc1cccnc1	-9	6	20	0	x	25
CCOc1ccc(NC(=O)Cn2nnc(C(=O)NCc3cccs3)c2N)cc1	-23	24	2	-5	-2	-13
Cc1ccc(/C=C2\SC(=S)N(CCCC(=O)Nc3ccccc3C(=O)O)C2=O)cc1	0	47	87*	25	13	13
O=C(NCc1ccco1)C1CC(=O)N(c2cccc(Cl)c2)C1 (centres undefined)	-18	15	1	9	65*	4
C[C@@]12C(=O)N(Cc3ccccc3)CC(=O)N1[C@H](/C=C/c1ccccc1)[C@@H]1C(=O)N(c3ccccc3)C(=O)[C@@H]12	x	x	x	x	82*	x
Cc1nnc(N2CCCC(C(=O)Nc3cc(F)ccc3F)C2)c2nn(-c3ccccc3)c(C)c12 (centres undefined)	14	18	18	22	55*	-1
O=C(OCC(=O)N1CCCC1)c1ccccc1C(=O)c1ccccc1	-9	-28	-89	-19	-9	3
O=C(COC(=O)c1cc([N+](=O)[O-])ccc1Cl)NC1CCCC1	-11	6	17	6	x	-2
Cc1ccc(-c2ccc(CN3C(CC(C)C)C(=O)N(Cc4cn(Cc5ccco5)nn4)CCS3(=O)=O)cc2)cc1 (centres undefined)	39	5	16	8	4	-5
Cn1c(N)c(S(=O)(=O)N2CCN(Cc3ccccc3)CC2)c(=O)n(C)c1=O	-8	8	17	9	-3	5
CC1=NC(C)(C)Cc2cc(C)c(C)cc21	4	16	24	14	-1	7
CCc1ccc(/C=C2\SC(=S)N(CCCC(=O)NCCCN3CCOCC3)C2=O)cc1	10	84*	83*	77	36	-8
N#C/C(=C/c1ccc(-c2ccc([N+](=O)[O-])cc2)o1)C(=O)Nc1nc(-c2cccs2)cs1	-10	55*	3	10	-5	-10
CCCCC(=O)O[C@]1(C(=O)CO)CC[C@H]2[C@@H]3CCC4=CC(=O)CC[C@]4(C)[C@H]3[C@@H](O)C[C@@]21C	57*	-6	12	19	8	30
O=S(=O)(c1ccccc1)N(CC(F)(F)F)c1ccc(C(O)(C(F)(F)F)C(F)(F)F)cc1	24	7	-11	9	x	-15
Cc1ccc(C(=O)NCC#N)cc1	10	6	15	5	1	-28
CCCN(CCC)CCNC(=O)c1cc2c(-c3ccc(Cl)cc3)nn(C)c2s1	-2	76*	36	25	-18	-14
Cc1ccc(N2CC(C(=O)NC3CCC(C)CC3)CC2=O)cc1 (centres undefined)	2	3	2	1	2	8
